In the library only some 15% were active in any assay of this set; here they are far more common.
DT40 TDP1 CPT: qHTS for Inhibitors of human tyrosyl-DNA phosphodiesterase 1 (TDP1): qHTS in cells in presence of CPT; chicken DT40 Tdp1-/-;hTDP1 cells + 20 nM CPT, ATP luminescence, 48 h; Potency, µM (highest dose often 46.2 µM), without a hit: at the highest dose activity change, negative = growth inhibition, actives largely listed as inhibitors; 420,000 compounds, 12% hits; AID 686979, 2013; also: nearly all actives have a fitted effect of over 55% in size
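Chicken DT40 Tdp1-/- cells complemented with human TDP1, 400 cells/well, exposed to compounds plus 20 nM camptothecin for at least 48 h at 37 C; viability read as ATP content by CellTiter-Glo luminescence.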
RORgamma inh: qHTS for inhibitors of ROR gamma transcriptional activity. Potency, µM (series often up to 53.6 µM), for the others: top-dose activity change, negative = inhibition, usual class: inhibitors. Drosophila S2 Gal4-RORgamma UAS-luciferase reporter, 20 h. AID 2551, 2010. 310,000 compounds, 5.4% hits. Nuclear receptor ROR-gamma (Mus musculus), P51450; also: nearly all actives have a fitted effect of over 60% in size
Target sequence (P51450 whole entry, looked up, the tested form may be a part): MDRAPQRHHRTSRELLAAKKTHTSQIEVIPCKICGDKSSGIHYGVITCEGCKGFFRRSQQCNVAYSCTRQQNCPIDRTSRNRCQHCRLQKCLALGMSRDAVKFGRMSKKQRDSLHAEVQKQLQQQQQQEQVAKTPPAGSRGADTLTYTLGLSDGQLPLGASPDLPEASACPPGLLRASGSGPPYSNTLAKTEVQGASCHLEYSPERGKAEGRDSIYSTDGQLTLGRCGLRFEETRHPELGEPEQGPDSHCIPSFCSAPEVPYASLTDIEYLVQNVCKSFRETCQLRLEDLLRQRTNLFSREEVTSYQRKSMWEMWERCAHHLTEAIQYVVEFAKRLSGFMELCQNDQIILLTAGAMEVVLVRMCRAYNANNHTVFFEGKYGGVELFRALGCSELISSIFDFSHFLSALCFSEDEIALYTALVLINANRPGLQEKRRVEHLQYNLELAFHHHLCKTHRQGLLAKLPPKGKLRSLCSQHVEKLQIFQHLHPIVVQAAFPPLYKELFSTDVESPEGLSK
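Stable Schneider cell line, Gal4 DNA-binding domain fused to ROR gamma, UAS-luciferase. Cmpd 1 hr RT → CuSO4 700 uM final → 20 hr RT → luciferase reagent 10 min → luminescence.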
Gal4-VP16 FLuc: VP16 counterscreen qHTS for inhibitors of ROR gamma transcriptional activity; Drosophila S2 Gal4-VP16 UAS-luciferase, luminescence, 20 h; Potency, µM (titrated, usually from 53.6 µM), inactives show at the highest dose activity, negative = inhibition, actives largely listed as inhibitors; 310,000 compounds, 3.5% hits; AID 2546, 2010;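 also: Gal4-VP16 expression switched on by copper sulfate through the metallothionein promoter; nearly all actives have a fitted effect of over 50% in size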
12-LOX inh: Primary qHTS assay for inhibitors of human arachidonate 12S-lipoxygenase (ALOX12): Round 2; Polyunsaturated fatty acid lipoxygenase ALOX12 (Homo sapiens), P18054; purified 12hLO, xylenol orange hydroperoxide absorbance; Potency, µM (doses to about 108 µM), for inactives: at the top dose activity change, negative = inhibition, actives largely listed as inhibitors; 580,000 compounds, 1.1% hits; AID 1671190, 2021
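Hydroperoxide product was detected by ferrous iron/xylenol orange as the 573 to 405 nm absorbance ratio. Arachidonic acid at 40 uM (final) was turned over for 30 min at room temperature by 150 nM human 12hLO, pH 7.0 Hepes buffer, after 15 min compound preincubation.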
ELG1 repair inh: qHTS screen for small molecules that inhibit ELG1-dependent DNA repair in human embryonic kidney (HEK293T) cells expressing luciferase-tagged ELG1 | 330,000 compounds, 2.3% hits | AID 504467, 2011 | Potency, µM (titrated, usually from 46.1 µM), inactives show at the highest dose activity change, negative = inhibition, hits mostly inhibitors | HEK293T ELG1-luciferase reporter, luminescence, 16 h; DNA damage induced by 5-fluorouridine; also: nearly all actives have a fitted effect of over 55% in size
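Cells (2,000 per well) received 5-fluorouridine plus test compound or DMSO and were incubated 16 hr at 37 °C, 5% CO2. Luciferase activity was read by luminescence 30 min after ONE-Glo addition; signal suppression marked inhibition of damage-induced ELG1 function.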
DT40 TDP1 no CPT: qHTS for Inhibitors of human tyrosyl-DNA phosphodiesterase 1 (TDP1): qHTS in cells in absence of CPT. DT40 Tdp1-/- hTDP1 cells, no CPT, ATP luminescence, 48 h. Potency, µM (doses to about 46.2 µM), for the others: at the highest dose activity change, negative = growth inhibition, actives largely listed as inhibitors. 420,000 compounds, 15% hits. AID 686978, 2013; also: nearly all actives have a fitted effect of over 55% in size
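No-CPT arm: Tdp1-/-;hTDP1 DT40 cells (400/well) plus compounds, incubated ≥48 hr at 37 °C. Readout CellTiter-Glo luminescence.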
Starred values were filed as active, the others as inactive; [ ] = remark or other dose. Calls follow the shape of the dose curve; as a rule, active = well fitted curve in the direction sought with a large enough effect; inconclusive = small, poorly fitted or top-dose-only effect, or another doubt; inactive = no such curve, though single readings can be large; an effect the other way counts as inactive or inconclusive. % is scaled to controls: 0 for no effect and ±100 for the full control effect; potency is read from the fitted curve at half-maximal effect.

For O=C(Nc1nc(-c2cccnc2)cs1)c1cccc([N+](=O)[O-])c1 the results were DT40 TDP1 CPT -16.9%, RORgamma inh 26.6%, Gal4-VP16 FLuc 4.0%, 12-LOX inh 3.5%, ELG1 repair inh inconclusive and DT40 TDP1 no CPT 23.1µM*.
O=C(O)c1ccccc1-c1ccccc1C(=O)Nc1cccc(-c2nc3ccccc3o2)c1 was read as DT40 TDP1 CPT -16.5%, RORgamma inh 17.8%, Gal4-VP16 FLuc -2.5%, 12-LOX inh 11.2µM*, ELG1 repair inh 0.0% and DT40 TDP1 no CPT -33.4%.
Screening CCOc1ccc(C2C(C(=O)Nc3ccccc3)=C(C)Nc3nc(-c4ccccc4Cl)nn32)cc1OC (centres undefined) returned DT40 TDP1 CPT inconclusive, 12-LOX inh -0.8% and DT40 TDP1 no CPT 18.4µM*.
For Cc1cc(C(=O)N/N=C/C=C/c2ccccc2)n[nH]1 the results were DT40 TDP1 CPT -4.7%, RORgamma inh -24.5%, Gal4-VP16 FLuc -1.2%, 12-LOX inh 39.3%, ELG1 repair inh 18.2% and DT40 TDP1 no CPT -9.4%.
`CC(=O)Nc1ccc(Nc2cc(C)nc3c(-c4ccc(Cl)cc4)cnn23)cc1` gave DT40 TDP1 CPT 18.4µM*, RORgamma inh inconclusive, Gal4-VP16 FLuc inconclusive, 12-LOX inh 41.1%, ELG1 repair inh inconclusive and DT40 TDP1 no CPT 23.1µM*.
Screening CCOC(=O)N1CCN(C(=O)C2CCCN(S(=O)(=O)c3ccccc3)C2)CC1 (centres undefined) returned DT40 TDP1 CPT -3.5%, RORgamma inh 16.2%, Gal4-VP16 FLuc 10.6%, 12-LOX inh 2.3%, ELG1 repair inh -4.7% and DT40 TDP1 no CPT -14.1%.
For O=C1NC2(CCN(C(=O)OCc3ccccc3)C2)N=C1c1ccncc1 (centres undefined) the results were 12-LOX inh 68.3%[176 µM].
c1ccc(-c2ccccc2OCCCN2CCCCC2)cc1 was read as DT40 TDP1 CPT 16.4µM*, RORgamma inh -2.1%, Gal4-VP16 FLuc -12.3%, 12-LOX inh -24.4%, ELG1 repair inh -28.0% and DT40 TDP1 no CPT 14.6µM*.
CC(C)(CN1CCN(Cc2ccccc2)CC1)NS(=O)(=O)c1ccccc1 was read as DT40 TDP1 CPT inconclusive, RORgamma inh 1.4%, Gal4-VP16 FLuc -11.3%, 12-LOX inh 0.0%, ELG1 repair inh -8.5% and DT40 TDP1 no CPT inconclusive.
For OCCCNc1nc(-c2ccccc2)nc2c1oc1ccccc12 the results were DT40 TDP1 CPT -13.5%, RORgamma inh 12.9%, Gal4-VP16 FLuc -4.9%, 12-LOX inh inconclusive, ELG1 repair inh 23.1µM* and DT40 TDP1 no CPT inconclusive.
For Cc1sc(N/N=C/c2cccs2)nc1-c1ccccc1 the results were DT40 TDP1 CPT inconclusive, RORgamma inh 7.08µM*, Gal4-VP16 FLuc 10µM*, 12-LOX inh 7.1%, ELG1 repair inh inconclusive and DT40 TDP1 no CPT 18.4µM*.
CCCn1nnc(NC(=O)c2ccc3ccccc3c2)n1 was read as DT40 TDP1 CPT inconclusive, RORgamma inh 22.5%, Gal4-VP16 FLuc 8.1%[10 µM], 12-LOX inh 10.3%, ELG1 repair inh inconclusive and DT40 TDP1 no CPT -14.6%.
For CCc1ccc(NC(=O)CSc2nc(-c3cccc(OC)c3)nc3c2Cc2c(CO)cnc(C)c2O3)cc1 the results were DT40 TDP1 CPT 6.51µM*, 12-LOX inh -4.4% and DT40 TDP1 no CPT 7.31µM*.
Screening CC1(C)CC2CC(C)(CN2C(=O)COC(=O)c2ccc(Cl)cc2N)C1 (centres undefined) returned DT40 TDP1 CPT -15.0%, RORgamma inh 0.2%, Gal4-VP16 FLuc 2.5%, 12-LOX inh 0.0%, ELG1 repair inh -13.7% and DT40 TDP1 no CPT 23.1µM*.
For O=C(NCc1ccccc1)[C@@H]1COCC(=O)N1Cc1ccc(F)cc1 the results were 12-LOX inh 14.7%.
For S=C(NC1CCCCCC1)NC1CCCC1 the results were DT40 TDP1 CPT inconclusive, RORgamma inh 1.58µM*, Gal4-VP16 FLuc 10µM*, 12-LOX inh -27.2%, ELG1 repair inh inconclusive and DT40 TDP1 no CPT inconclusive.
`COc1cccc(NC(=O)CN2CCN(c3nc(-c4ccco4)c4c(c3C#N)CCC4)CC2)c1` gave 12-LOX inh 32.2%.
O=C(O)c1cccc(NS(=O)(=O)c2ccc(C3CCCCC3)cc2)c1 was read as DT40 TDP1 CPT 0.8%, RORgamma inh -6.7%, Gal4-VP16 FLuc inconclusive, ELG1 repair inh 0.9% and DT40 TDP1 no CPT 0.2%.
Cc1ccc(NC(=O)c2oc3ccccc3c2NC(=O)C2CCCO2)cc1C (centres undefined) was read as DT40 TDP1 CPT 10.3µM*, RORgamma inh 16.6%, Gal4-VP16 FLuc 1.8%, 12-LOX inh 0.0%, ELG1 repair inh inconclusive and DT40 TDP1 no CPT 8.2µM*.
COCCNC(=O)C1COC2(CCN(C(=O)c3ccc(F)cc3)CC2)N1C(=O)c1ccc(C)cc1 (centres undefined) was read as 12-LOX inh -0.5%.
`CCCCN(C)CCNC(=O)c1cc2c(-c3cccc(OC)c3)nn(C)c2s1` gave DT40 TDP1 CPT inconclusive, RORgamma inh -14.3%, Gal4-VP16 FLuc 10.2%, 12-LOX inh -11.7%, ELG1 repair inh 14.6% and DT40 TDP1 no CPT 20.6µM*.
`Cc1cc(F)ccc1S(=O)(=O)Nc1ccccc1C(=O)Nc1ccccc1-c1nc2ccccc2[nH]1` gave DT40 TDP1 CPT 5.8µM*, RORgamma inh -7.7%[10 µM], Gal4-VP16 FLuc inconclusive, ELG1 repair inh inconclusive and DT40 TDP1 no CPT 7.31µM*.
`O=C(CCC1CCCC1)Nc1ccc(C(=O)NCc2cccnc2)cc1` gave DT40 TDP1 CPT 14.6µM*, RORgamma inh 2.7%, Gal4-VP16 FLuc 4.2%, 12-LOX inh -17.7%, ELG1 repair inh 16.4µM* and DT40 TDP1 no CPT inconclusive.
Screening C/C(=N\NC(=S)Nc1cc(S(=O)(=O)N2CCOCC2)ccc1Cl)c1ccccc1F returned DT40 TDP1 CPT 3.26µM*, RORgamma inh 1.12µM*, Gal4-VP16 FLuc 6.31µM*, 12-LOX inh inconclusive, ELG1 repair inh inconclusive and DT40 TDP1 no CPT 2.31µM*.
O=S(=O)(c1ccc(-c2ccccc2)cc1)N1CCOCC1 was read as DT40 TDP1 CPT 4.2%, RORgamma inh 12.0%, Gal4-VP16 FLuc -6.6%, 12-LOX inh -8.4% and DT40 TDP1 no CPT 8.2%.

Assay outcomes as filed in PubChem.
